Measured values published in PubChem BioAssay (EPA / NIEHS).
Records with an inconclusive call do not appear. Active and inactive are the calls of the source. The calls were made as follows: active = hit-call score of the fitted dose curve at least 0.9, where 1 is the maximum; inconclusive = response in the unintended direction; inactive = score below 0.9.

Assay: CLD_ACTIN_6hr: CellzDirect (CLD) Gene Expression Assay for Baseline Control (Actin) at 6 hours (AID 2283676);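 also: active means increased actin mRNA relative to DMSO vehicle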
Procedure: CLD_6hr is a cell-based, multiplexed-readout assay that uses hepatocyte, a human liver primary cell, with measurements taken at 6 hours after chemical dosing in a 96-well plate.CLD_ACTIN_6hr is one of 16 assay component(s) measured or calculated from the CLD_6hr assay. It is designed to make measurements of mRNA induction, a form of inducible reporter, as detected with chemiluminescence signals by Quantitative Nuclease Protection Assay (qNPA) technology.Data from the assay component CLD_ACTIN_6hr was analyzed at the endpoint, CLD_ACTIN_6hr, in the positive analysis fitting direction relative to DMSO as the negative control and baseline of activity. Using a type of inducible reporter, gain-of-signal activity can be used to understand changes in the reporter gene as they relate to the gene ACTA1. Furthermore, this assay endpoint can be referred to as a secondary readout, because this assay has produced multiple assay endpoints where this one serves a background control function. To generalize the intended target to other relatable targets, this assay endpoint is annotated to the background measurement intended target family, where subfamily is baseline control.
Human hepatocyte cultures were treated daily for two consecutive days with fresh dosing solutions containing appropriate concentrations of the 320 ToxCast chemicals (chemical identities were blinded to CellzDirect and other ToxCast collaborators), vehicle control (0.2% DMSO), and positive control inducers as summarized in Table 1. Due to the large number of treatment groups and chemicals examined, the ToxCast chemicals were divided into two groups (spanning two independent cultures of hepatocytes from separate donor preparations (Hu778: ToxCast plates 1 and 2; Hu776: ToxCast plates 3 and 4). Each preparation of human hepatocyte cultures was treated with respective vehicle control, medium only control, set of six positive controls/reference chemicals for the five hepatic receptor pathways, and a subset of eight of the ToxCast chemicals (indoxacarb, pyrithiobac-sodium, norflurazon, cyhalofop-butyl, methomyl, thiram, acetochlor, and propiconazole). These replicate data, coupled with internal replicates designed within the blinded ToxCast chemical library, provided additional data to evaluate interindividual differences between hepatocyte preparations and their potential impact on chemical profiles.Cell morphology and integrity were evaluated using phase-contrast microscopy as an indicator of hepatocyte cell health (Tyson & Green, 1987). Cultures for each treatment group (i.e., media, vehicle [0.2% DMSO], positive control inducers [multiple concentrations], and the ToxCast chemicals [multiple concentrations]) were observed and cell morphology was assessed relative to vehicle control cultures at each harvest time point (0, 6, 24, or 48 h). […] Images were evaluated at the conclusion of the study to assess changes in cell integrity and account for the effects of chemical exposure on uncharacteristic changes in concentration-dependent gene expression profiles. The results from these determinations of apparent cytotoxicity were annotated (yes/no) alongside the corresponding qNPA data for reference.At the conclusion of each treatment period, hepatocyte cultures (96-well) were washed with 1 volume of HBSS, lysed by addition of 25 ul ArrayPlate lysis buffer (HTG, Tucson, AZ), and 70 ul/well of Denaturation Oil, denatured by incubation at 95C for 10 min, and frozen at approximately -70C until analysis by nuclease protection assay (qNPA) (Roberts et al., 2007). For qNPA analysis, cell lysates were thawed at 50C for approximately 30 min, qNPA probes were added, and samples were incubated at 95C for 10 min to begin the detection process by denaturing the target RNA, dissociating the duplexes and secondary structure hybridization. At the conclusion of the hybridization period, S1 nuclease reagent was added to each sample to digest all nonprotected nucleotides at 50C for 60-90 min. […]

SMILES | outcome
CC(C)(c1ccc(O)cc1)c1ccc(O)cc1 | inactive
COC(=O)c1ccccc1C(=O)O | inactive
CCOC(=O)C(C)Oc1ccc(Oc2cnc3cc(Cl)ccc3n2)cc1 (stereo unspecified) | inactive
COc1c(Cl)ccc(Cl)c1C(=O)O | inactive
CCCN(CCC)C(=O)SCC | inactive
N#CSCSc1nc2ccccc2s1 | inactive
CCC(C)OC(=O)N1CCCCC1CCO (stereo unspecified) | inactive
COC(=O)c1ccc(I)cc1S(=O)(=O)NC(=O)Nc1nc(C)nc(OC)n1 | inactive
CCCOC(=O)NCCCN(C)C | inactive
CCCCCCC(C)OC(=O)COc1nc(F)c(Cl)c(N)c1Cl (stereo unspecified) | inactive
CCCN(CCC)c1c([N+](=O)[O-])cc(C(F)(F)F)c(N)c1[N+](=O)[O-] | inactive
COc1nc(C)nc(NC(=O)NS(=O)(=O)c2ccccc2OCCCl)n1 | inactive
CC1(C)C(C=C(Cl)Cl)C1C(=O)OCc1cccc(Oc2ccccc2)c1 (stereo unspecified) | inactive
CCN(CC)C(=O)c1cccc(C)c1 | inactive
COC(=O)c1cccc(C)c1S(=O)(=O)NC(=O)Nc1nc(OCC(F)(F)F)nc(N(C)C)n1 | inactive
c1ccc2[nH]c(-c3cscn3)nc2c1 | inactive
CSC(=O)c1cccc2nnsc12 | inactive
CCOC(=O)NCCOc1ccc(Oc2ccccc2)cc1 | inactive

SMILES | outcome
COC(=O)c1ccccc1S(=O)(=O)NC(=O)Nc1nc(OC(F)F)cc(OC(F)F)n1 | inactive
CCCCC(CC)CN1C(=O)C2C3C=CC(C3)C2C1=O (stereo unspecified) | inactive
COCCO | inactive
C=CCOC(Cn1ccnc1)c1ccc(Cl)cc1Cl (stereo unspecified) | inactive
COC(=O)c1c(Cl)nn(C)c1S(=O)(=O)NC(=O)Nc1nc(OC)cc(OC)n1 | inactive
Oc1ccc(C(c2ccc(O)cc2)C(Cl)(Cl)Cl)cc1 | inactive
C#CCOC(=O)[C@@H](C)Oc1ccc(Oc2ncc(Cl)cc2F)cc1 | inactive
CCOC(=O)[C@H](C)Oc1ccc(Oc2nc3ccc(Cl)cc3o2)cc1 | inactive
O=C(Nc1ccc([N+](=O)[O-])cc1Cl)c1cc(Cl)ccc1O | inactive
CCSC(=O)N(CC(C)C)CC(C)C | inactive
Cc1nn(C)c(Oc2ccccc2)c1C=NOCc1ccc(C(=O)OC(C)(C)C)cc1 | inactive
CCCCOC(=O)[C@@H](C)Oc1ccc(Oc2ccc(C(F)(F)F)cn2)cc1 | inactive
COC(=O)c1ccc(CNS(C)(=O)=O)cc1S(=O)(=O)NC(=O)Nc1nc(OC)cc(OC)n1 | inactive
S=C([S-])NCCNC(=S)[S-].[Mn+2] | inactive
CCCOC(=O)c1ccc(C(=O)OCCC)nc1 | inactive
CC(C)(C)[C@@H](O)[C@@H](Cc1ccc(Cl)cc1)n1cncn1 | inactive
O=C(O)C1(C(=O)Nc2ccc(Cl)cc2Cl)CC1 | inactive
CCOC(=O)C(C)Oc1ccc(Oc2nc3ccc(Cl)cc3o2)cc1 (stereo unspecified) | inactive
